Records with an inconclusive call do not appear. Calls of active or inactive are those of the source. Calls follow the shape of the dose curve; as a rule, active = well fitted cell-killing curve with a large enough effect in the repeat runs; inconclusive = weak or mixed curves, or effect the other way; inactive = flat fitted curve, though single readings scatter.
Assay: cAMP Responsive Elements (CRE) small molecule antagonists, cell-based qHTS assay: qHTS cell viability counter screen (AID 2060913); also: nearly all actives have a fitted effect of over 40% in size
Details: CRE-bla HEK293T viability, CellTiter-Glo luminescence, 5 h; series mostly up to 92.4 µM; viability change, negative = cytotoxic: at the top concentration
Summary of the method: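 Steps: cells plated and held 18 hrs at 37 C/5% CO2; compounds and NKH477 (0.25 uM final) added; 3 hrs incubation; reporter substrate read; CellTiter-Glo added to measure cytotoxicity by luminescence.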
% is scaled to controls: 0 for no effect and ±100 for the full control effect.

Row | Compound | viability change, negative = cytotoxic | Potency
1 | CCCC(=O)OCC(COC(=O)CCC)OC(=O)CCC | 1% (inactive) | –
2 | CC(=O)CC(C)(C)C1CCCCC1 | -13.8% (inactive) | –
3 | O=C(Nc1ccc([N+](=O)[O-])cc1)Nc1ccc([N+](=O)[O-])cc1 | 8.01% [at 42.5 µM] (inactive) | –
4 | Cc1c(C)c2c(c(C)c1O)CCC(C)(COc1ccc(CC3SC(=O)NC3=O)cc1)O2 (centres undefined) | – | inactive
5 | CNCCCC12CCC(c3ccccc31)c1ccccc12 | -4.12% [at 42.5 µM] (inactive) | –
6 | CC(C)C[C@H](NC(=O)OCC1c2ccccc2-c2ccccc21)C(=O)O | -1.5% (inactive) | –
7 | C[C@]12C=CC(=O)C=C1CC[C@@H]1[C@@H]2C(=O)C[C@@]2(C)[C@H]1CC[C@]2(O)C(=O)CO | – | inactive
8 | CC(C)=CCC/C(C)=C/C#N | 0.815% (inactive) | –
9 | CC(O)COC(C)(C)C (centres undefined) | -1.05% (inactive) | –
10 | CCc1c(Br)c(Br)c(Br)c(Br)c1Br | -13.6% (inactive) | –
11 | O=C(c1ccc(O)c(O)c1)c1ccc(O)cc1O | 19% (inactive) | –
12 | COc1cc(C)ccc1C(C)C | -3.95% (inactive) | –
13 | O=C(O)Cc1ccccc1Nc1c(Cl)cccc1Cl | – | inactive
14 | CCOC(=O)NNc1nncc2ccccc12 | – | inactive
15 | CCC1CCCCC1 | 10.3% (inactive) | –

Assay: cAMP Responsive Elements (CRE) small molecule agonists, cell-based qHTS assay: qHTS cell viability counter screen (AID 2060914);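 also: viability read after 3 h of compound exposure; nearly all actives have a fitted effect of over 50% in size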
Details: CRE-bla HEK293T viability, CellTiter-Glo luminescence, 5 h; series mostly up to 92.4 µM; activity change, negative = cytotoxicity: at the top concentration
Summary of the method: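 Cells are seeded and incubated 18 h, treated with compounds in DMSO for 3 h, read for the bla reporter, then given CellTiter-Glo; luminescence is measured after 30 min at room temperature.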

Row | Compound | activity change, negative = cytotoxicity | Potency
16 | O=C1Nc2cc(Cl)ccc2Oc2ccccc21 | -0.0525% [at 42.5 µM] (inactive) | –
17 | FC(F)(F)c1cccc(Cl)c1 | -19.5% (inactive) | –
18 | CCN(Cc1cccc(S(=O)(=O)O)c1)c1ccc(C(=C2C=CC(=[N+](CC)Cc3cccc(S(=O)(=O)[O-])c3)C=C2)c2ccccc2)cc1 | 17.3% [at 42.5 µM] (inactive) | –
19 | CC(=O)Nc1ccc(C)cc1 | -0.227% (inactive) | –
20 | Cc1cc(Cc2ccc(N)c(C)c2)ccc1N | 2.23% (inactive) | –
21 | C[C@H](CCC(=O)O)[C@H]1CC[C@H]2[C@@H]3CC[C@@H]4C[C@H](O)CC[C@]4(C)[C@H]3CC[C@]12C | – | inactive
22 | C=C(C)C(=O)OCCC[Si](Cl)(Cl)Cl | -11.7% (inactive) | –
23 | CCCCCCCCC(CCCCCC)C(=O)O (centres undefined) | -1.89% (inactive) | –
24 | CC(C)(C)NCC(O)c1ccc(O)c(CO)c1 (centres undefined) | – | inactive
25 | CCCCCC(=O)OCCc1ccccc1 | 3.84% (inactive) | –
26 | Cc1cccc(C)c1NC(=O)c1ccc(N)cc1 | -0.641% [at 42.5 µM] (inactive) | –
27 | COc1ccc2c(c1)c(CC(=O)OC/C=C(\C)CC/C=C(\C)CCC=C(C)C)c(C)n2C(=O)c1ccc(Cl)cc1 | 8.98% [at 42.5 µM] (inactive) | –
28 | C/C(C=O)=C\c1ccccc1 | -7.37% (inactive) | –
29 | CC(C)(C#N)c1cc(Cn2cncn2)cc(C(C)(C)C#N)c1 | – | inactive
30 | CC(N)CN (centres undefined) | 7.84% (inactive) | –
31 | C=CC(=O)O | 0.883% [at 42.5 µM] (inactive) | –
32 | C/C=C(/C(=C/C)c1ccc(O)cc1)c1ccc(O)cc1 | -1.19% [at 42.5 µM] (inactive) | –
33 | OC1OCCOC1O (centres undefined) | -18% (inactive) | –
34 | CC(C)CCCC(C)CC=O (centres undefined) | 8.07% (inactive) | –
35 | O=C(O)c1ccco1 | 5.65% (inactive) | –

Row | Compound | activity change, negative = cytotoxicity | Potency
36 | COc1cc2ncnc(Nc3ccc(F)c(Cl)c3)c2cc1OCCCN1CCOCC1 | 0% [at 42.5 µM] (inactive) | –
37 | Cc1ccc2c(c1)OCC(=O)CO2 | -10.5% (inactive) | –
38 | CC1COc2ccccc2N1 (centres undefined) | -9.17% (inactive) | –
39 | CNC(=O)CN(CCN(CCN(CC(=O)[O-])CC(=O)NC)CC(=O)[O-])CC(=O)[O-].O.[Gd+3] | -0.484% [at 42.5 µM] (inactive) | –
40 | CCCC(=O)OCC(COC(=O)CCC)OC(=O)CCC | -3.26% (inactive) | –
41 | CC(=O)CC(C)(C)C1CCCCC1 | 3.17% (inactive) | –
42 | O=C(Nc1ccc([N+](=O)[O-])cc1)Nc1ccc([N+](=O)[O-])cc1 | 4.2% [at 42.5 µM] (inactive) | –
43 | Cc1c(C)c2c(c(C)c1O)CCC(C)(COc1ccc(CC3SC(=O)NC3=O)cc1)O2 (centres undefined) | – | inactive
44 | CNCCCC12CCC(c3ccccc31)c1ccccc12 | 0.973% [at 42.5 µM] (inactive) | –
45 | CC(C)C[C@H](NC(=O)OCC1c2ccccc2-c2ccccc21)C(=O)O | -1.34% (inactive) | –
46 | C[C@]12C=CC(=O)C=C1CC[C@@H]1[C@@H]2C(=O)C[C@@]2(C)[C@H]1CC[C@]2(O)C(=O)CO | – | inactive
47 | CC(C)=CCC/C(C)=C/C#N | 22.2% (inactive) | –
48 | CC(O)COC(C)(C)C (centres undefined) | -10% (inactive) | –
49 | CCc1c(Br)c(Br)c(Br)c(Br)c1Br | -5.01% (inactive) | –
50 | O=C(c1ccc(O)c(O)c1)c1ccc(O)cc1O | 8.25% (inactive) | –
51 | COc1cc(C)ccc1C(C)C | 8.61% (inactive) | –
52 | O=C(O)Cc1ccccc1Nc1c(Cl)cccc1Cl | – | inactive
53 | CCOC(=O)NNc1nncc2ccccc12 | – | inactive
54 | CCC1CCCCC1 | 0.364% (inactive) | –

— PubChem BioAssay (Tox21)
